From PubChem BioAssay AID686978 (National Center for Advancing Translational Sciences (NCATS), 2013)
Out of some 420,000 compounds screened, about 64,000 (15%) were called active. Inconclusive results (about 27%) are left out. Not all results are given here. A number with no mark means an inactive call. Calls come from the whole dose curve; as a rule, active = well fitted inhibition curve with a large enough effect; inconclusive = small, poorly fitted or top-dose-only effect; inactive = flat fitted curve, though single readings scatter.

assay: qHTS for Inhibitors of human tyrosyl-DNA phosphodiesterase 1 (TDP1): qHTS in cells in absence of CPT; conditions: DT40 Tdp1-/- hTDP1 cells, no CPT, ATP luminescence, 48 h; activity change, negative = growth inhibition: at 46.2 µM (top of the series); note: nearly all actives have a fitted effect of over 55% in size
How it was run: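 Chicken DT40 Tdp1-/- cells complemented with human TDP1, screened without camptothecin (DMSO vehicle only), 400 cells/well. Compounds pin-transferred, cells incubated at 37 °C for at least 48 hr. Growth read as ATP-dependent luminescence (CellTiter-Glo, 30 min at RT).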
% is set by controls: 0 for no effect and ±100 for the full control effect; potency is the fitted concentration of half-maximal effect.

Row | SMILES | activity change, negative = growth inhibition [%] | Potency
1 | COc1ccc(CNC(=O)CN(Cc2ccccc2Cl)C(=O)c2csnn2)cc1 | -19.7 | 
2 | O=C(O)C1CCCN1C1=NS(=O)(=O)c2ccccc21 (configuration not stated) | 18.4 | 
3 | CCCCc1ccc(S(=O)(=O)NC(=O)C2(C)CCN2C(=O)c2ccccc2)cc1 (configuration not stated) | -2.64 | 
4 | Cc1ccc(NC(=O)c2cnc(SCC(=O)NCC3CCCO3)n(C)c2=O)cc1 (configuration not stated) |  | 14.6 µM (active)
5 | O=C(Nc1ccc(S(=O)(=O)Nc2ncccn2)cc1)C12CC3CC(CC(C3)C1)C2 | 3.99 | 
6 | Cn1nnnc1SCC(=O)Nc1cccc(S(=O)(=O)N2CCCCC2)c1 | -6.39 | 
7 | COc1ccccc1CNC(=O)COn1nnc2ccc(S(=O)(=O)N3CCOCC3)cc21 | -30 | 
8 | O=C(COC(=O)c1ccccc1)Nc1ccccc1Sc1ccccc1 | -7.36 | 
9 | O=c1c(Cl)c(NC2CC2)cnn1-c1ccccc1 | -1.63 | 
10 | C[C@@H]1CN([C@@H](C)CO)S(=O)(=O)c2ccc(C#Cc3cccc(F)c3)cc2O[C@H]1CN(C)S(=O)(=O)c1cn(C)cn1 |  | 23.1 µM (active)
11 | C=CC(=O)Nc1ccc(Nc2ccnc(Nc3ccc(N4CCN(C)CC4)cc3)n2)cc1 | -92.1 | 
12 | Clc1ccc2nc(-c3ccccc3)nc(C(Cl)Cl)c2c1 |  | 0.366 µM (active)
13 | O=C1CN(C(=O)COC(=O)c2cnc(Cl)c(Cl)c2)c2ccccc2N1 | -4.12 | 
14 | C=CCOc1cccc(CNn2cn[nH]c2=S)c1 | -18.6 | 
15 | O=S(=O)(c1ccc(F)cc1)N1CCN(Cc2ccccc2C(F)(F)F)CC1 | -14.4 | 
16 | CCOc1c(OC)cccc1C(=O)NCC1(c2ccccc2)CCCC1 |  | 6.51 µM (active)
17 | COc1ccc2c(CC(=O)N3CCc4cc(OC)c(OC)cc4C3)coc2c1 | -3.86 | 
18 | CC1(Cc2cccc(C#N)c2)C(=O)Nc2ccc(-c3cccc(C(F)(F)F)c3)cc21 (configuration not stated) |  | 20.6 µM (active)
19 | Cc1cccc(C(=O)Nc2ccccc2-c2nnn(CC(=O)Nc3ccc4c(c3)OCCO4)n2)c1 | -29.8 | 
20 | O=C(COC(=O)c1cccnc1Cl)Nc1ccc(S(=O)(=O)N2CCOCC2)cc1 | -14.8 | 
21 | COCCCn1c(SCC(=O)Nc2oc(C)c3c(C)n[nH]c(=O)c23)nc2sc3c(c2c1=O)CCC3 | -22.9 | 
22 | N#Cc1c(NCCO)ccc([N+](=O)[O-])c1NCCO | 0.687 | 

Row | SMILES | activity change, negative = growth inhibition [%] | Potency
23 | CC1CN(C(=O)c2cc(COc3c(F)cccc3F)on2)CCN1C (configuration not stated) | -0.627 | 
24 | O=[N+]([O-])c1ccccc1/C=C/CN1CCCC(CO)C1 (configuration not stated) | -21.2 | 
25 | CCC(=O)Nc1sc(C(=O)N2CCCCC2)c(C)c1C#N | 3.68 | 
26 | CCOC(=O)C1CCN(Cc2c(C(=O)N3CCOCC3)nc3c(C)cccn23)CC1 | -8.96 | 
27 | COc1ccc(C)cc1S(=O)(=O)NCCc1ccccc1 | -19.9 | 
28 | O=C(CSc1nnc(-c2ccccc2O)o1)NC1CCCCC1 | -1.77 | 
29 | CC(NC(=O)Nc1cccc([N+](=O)[O-])c1)c1ccc2c(c1)OCO2 (configuration not stated) | -18.9 | 
30 | Cc1ccc(C(=O)Nc2nc(N)n(-c3ccccc3)n2)cc1 | -12.3 | 
31 | CCC(C)Sc1nnc(-c2c[nH]c3ccccc23)n1CCOC (configuration not stated) | -25.8 | 
32 | COc1ccc(CCNC(=O)CSc2nnc3ccc(-c4ccncc4)nn23)cc1 | 3.54 | 
33 | CC(=O)Oc1ccc(OC(C)=O)c2c1C1C=CC2CC1 |  | 16.4 µM (active)
34 | O=C1/C(=C\c2ccccc2Cl)SC(=S)N1CCC(=O)N1CCCc2ccccc21 |  | 14.6 µM (active)
35 | CC(C)(C)NC(=O)Cn1c(SCC(=O)Nc2nccs2)nc2ccccc21 | -4.92 | 
36 | N=c1oc2ccccc2cc1C(=O)N/N=C/c1ccccc1 | -7.25 | 
37 | Cc1ccc(NC(=S)NC2CCCC2)cc1 | -53.3 | 
38 | Cc1noc(C)c1C(=O)N(CC(=O)NC1CCCC1)Cc1ccccc1F | -4.62 | 
39 | CCCCc1nc2ccccc2c(NC(=O)CN2CCN(C)CC2)c1CCC | -12.6 | 
40 | CC(=O)NNc1cc(=O)c2c(=O)n(C)c(=O)n(C)c2[nH]1 | -2.48 | 
41 | COc1ccc(-c2onc3ccc(C(C)=O)cc23)cc1 | -13.7 | 
42 | O=C(CSc1n[nH]c(=O)n1-c1ccccc1)Nc1ccccc1C(F)(F)F | 10.9 | 
43 | CCCN(c1ccc(C)cc1)c1nc(=O)c2cccnc2s1 |  | 18.4 µM (active)
44 | COC(=O)c1ccc(S(=O)(=O)c2ccc(C(=O)OC)s2)s1 | 0.0322 | 

Row | SMILES | activity change, negative = growth inhibition [%] | Potency
45 | Cc1cc(C)c(C(N)=O)c(Cl)n1 | -2.24 | 
46 | O=c1cc(Cl)c2ccccc2n1-c1ccccc1 | -3.55 | 
47 | CCOC(=O)c1ccc(COC(=O)c2cc(=O)[nH]c3ccccc23)o1 | 5.73 | 
48 | Cc1cccc(C)c1NC(=O)CNC(=O)Cc1ccc(Br)cc1 | -15.9 | 
49 | COc1ccc(C(=O)NCC2CCCO2)cc1S(=O)(=O)NCc1ccc(Cl)cc1 (configuration not stated) | -20.6 | 
50 | NC(=O)c1ccc(NC(=O)COC(=O)c2ccc([N+](=O)[O-])cc2)cc1 | 23.4 | 
51 | COc1cc(C)c(CN2CCc3nnc(C(C)NC(=O)c4cccnc4)n3CC2)cc1C (configuration not stated) | -1.75 | 
52 | CC(=O)c1ccc(NC(=O)COc2ccccc2-c2nc(-c3ccccc3)no2)cc1 | -10.5 | 
53 | Cc1c(Cl)cnc(NC(=O)COC(=O)c2ccc(S(=O)(=O)NCc3ccco3)cc2)c1Cl | -8.95 | 
54 | COc1cc(Cl)c(S(=O)(=O)N2CCN(Cc3ccc4c(c3)OCO4)CC2)cc1Cl | -6.7 | 
55 | CSc1ccc(CNCCN2CCOCC2)cc1 | -16.9 | 
56 | COCCOC1CCN(C(=O)c2ccc(OC)c(OC3CCN(C(C)C)CC3)c2)CC1 | 8.08 | 
57 | CN1OC[C@@H]2CN(C(=O)c3cccc4ccccc34)[C@H](c3ccc(N4CCCCC4)cc3)C[C@@H]21 | 0.0679 | 
58 | COc1ccccc1-c1nc(NCCNC(C)=O)c2ccccc2n1 | 15.7 | 
59 | O=C1[C@@H]2C(c3cccnc3)=NO[C@@H]2C(=O)N1c1ccc(Cl)cc1Cl | -44.3 | 
60 | CC1(C(=O)NS(=O)(=O)c2cccc(F)c2)CCN1C(=O)Cc1ccc(Cl)cc1Cl (configuration not stated) | -9.03 | 
61 | COc1ccc(N(CC(=O)NC(C)(C)C)C(=O)c2ccco2)cc1 | -10.6 | 
62 | CN1CCN(S(=O)(=O)c2cccc(C(=O)O)c2)CC1 | -4.32 | 
63 | COCCN1C(=O)N[C@@H](c2ccccc2)C(C(=O)OC)=C1C | -8.68 | 
64 | CCC(=O)c1ccc(OC(=O)/C=C/c2cc(OC)c(OC)c(OC)c2)cc1 | 1.7 | 
65 | CCCCn1c(N)c(N(CCC(C)C)C(=O)COC(=O)c2ccc(CC)cc2)c(=O)[nH]c1=O | 6.86 | 
66 | Cc1cc(=O)[nH]c(SCc2cc(Cl)ccc2OC(F)F)n1 | -17.1 | 

Row | SMILES | activity change, negative = growth inhibition [%] | Potency
67 | CC(=O)OCc1cc(=O)n(C)c(=O)n1C | -3.09 | 
68 | Cc1sc2nc(COC(=O)C(NC(=O)c3ccc(Cl)cc3Cl)C(C)C)[nH]c(=O)c2c1C (configuration not stated) | -16.1 | 
69 | O=C(O)C1=C[C@H](c2cccs2)C[C@H](OCCCCO)O1 | -2.91 | 
70 | COc1ccccc1CNC(=O)c1ccc(-n2c(C)cc3c2CCCC3)cc1 |  | 14.6 µM (active)
71 | NC(=O)c1ccccc1N=Cc1ccc2ccccc2c1 |  | 16.4 µM (active)
72 | Cc1ccc(C(=O)c2ccc(N3CCN(C)CC3)c([N+](=O)[O-])c2)cc1 |  | 23.1 µM (active)
73 | CCOc1cc(/C=C2\C(=N)N3N=C(C)SC3=NC2=O)ccc1OCCOc1ccccc1 | -6.53 | 
74 | COc1cccc(-c2cc(NCCc3c[nH]c4ccc(OC)cc34)ncn2)c1 |  | 23.1 µM (active)
75 | COc1ccc(C)cc1NC(=O)CSc1cccc[n+]1[O-] | -5.31 | 
76 | COc1cc(C)c(C)cc1S(=O)(=O)N1CCCc2ccccc21 |  | 16.4 µM (active)
77 | CC(=O)Nc1ccc(NC(=O)CC2CCCC2)cc1 | -6.51 | 
78 | O=C(NCc1cccnc1)c1cccnc1Sc1ccc(Cl)cc1 | -1.61 | 
79 | O=C(NCc1ccco1)c1ccc(CS(=O)(=O)Cc2ccc(F)cc2)o1 | -24.8 | 
80 | CC1=C(C(N)=O)C(c2ccc(F)cc2)n2nc(CCCO)nc2N1 (configuration not stated) | 4.07 | 
81 | CCOc1ccccc1CNC(=O)C1CCCN(S(=O)(=O)c2ccc3c(ccn3C)c2)C1 (configuration not stated) |  | 16.4 µM (active)
82 | CC(=O)N(O)CCCCCNC(=O)CCC(=O)N(O)CCCCCNC(=O)CCC(=O)N(O)CCCCCNC(=O)CCC(=O)O | -5.15 | 
83 | CN(C)S(=O)(=O)c1ccc(N2CCCC2=O)c([N+](=O)[O-])c1 |  | inactive
84 | CS(=O)(=O)N1CCCCC1c1cc(C(=O)NCc2ccccc2)no1 (configuration not stated) | 4.99 | 
85 | CC(C)(C)N(Cc1ccccc1)C(=O)c1ccncc1 | 8.21 | 
86 | O=C(CCC(=O)OCC(F)(F)C(F)F)NCc1ccccc1 | -4.18 | 
87 | COC(C[C@@H](O)C[C@H](O)[C@H](C)OCc1ccccc1)OC | 10.3 | 
88 | CCOC(=O)c1c(NC(=O)c2cc(-c3ccc(Cl)cc3)on2)sc2c1CCCC2 | -4.88 | 

Row | SMILES | activity change, negative = growth inhibition [%] | Potency
89 | COC(=O)N(NC(=O)C(O)(C(C)C)C(C)C)c1ccccc1 | 3.81 | 
90 | CCCCNC(=O)CSc1nccn1Cc1ccccc1 | -16.4 | 
91 | O=C(O)/C=C/c1ccc2c(c1)OCCO2 | 2.37 | 
92 | Cc1cc(C)c(OCC(=O)N(Cc2cccs2)C2CCS(=O)(=O)C2)c(C)c1 (configuration not stated) | -24.9 | 
93 | COc1cccc(N2CCN(C(=O)CCCCCn3c(=O)[nH]c4ccccc4c3=O)CC2)c1 |  | 20.6 µM (active)
94 | O=C1C=C(c2ccccc2)CCC1 | -7.87 | 
95 | Cc1ccc(NC(=O)Nc2ccc3oc(C)nc3c2)cc1 | -25.8 | 
96 | COc1ccc(-c2cc(C)nc3nc(N)nn23)cc1 | -2.44 | 
97 | CCn1c(SCC(=O)NC2CCCC2)nnc1-c1ccoc1C | -5.53 | 
98 | CCC1Nc2ncnc(N3CCN(c4ccccc4)CC3)c2N(Cc2ccc(Cl)cc2)C1=O (configuration not stated) |  | 20.6 µM (active)
99 | COc1cc(C(=O)Nc2ccc(-n3c(C)nc4ccccc4c3=O)cc2)cc(OC)c1OC |  | 18.4 µM (active)
100 | CCOC(=O)c1c(NC(=O)CNC2CCCc3ccccc32)sc(C(N)=O)c1C (configuration not stated) |  | 16.4 µM (active)
101 | Cc1ccc(Oc2cnn(-c3ccccc3)c(=O)c2Br)cc1 | -25.1 | 
102 | CC(=O)c1ccc(NC(=O)CCc2nnc3ccc(NCc4ccco4)nn23)cc1 | -26.2 | 
103 | Cc1cccc(-n2c(C)cc(/C=N\NC(=O)c3cccs3)c2C)c1 |  | 16.4 µM (active)
104 | Cc1ccc(SCCN2C(=O)NC(C)(C)C2=O)cc1 | -8.19 | 
105 | COc1ccc(NC(=O)COC(=O)CNC(=O)C2CCCCC2)cc1 | -12 | 
106 | COc1ccc(C(C(=O)NC2CCCCC2)N(C(=O)CCl)c2ccccc2Cl)cc1 (configuration not stated) |  | 14.6 µM (active)
107 | O=C(CCC(=O)N1CC2CCCN2c2ccccc21)NCc1ccccc1Cl (configuration not stated) |  | 16.4 µM (active)
